# Measurements published in ChEMBL document CHEMBL3988442, “University of Dundee, Small-Polar-MMV Screening Library” (2021).
# Among all 48,000 compounds or so, about 13,000 (27%) showed an effect of 50% or more. This is one part of the list.
# Tested on: Wolbachia pipientis
# Assay: Anti-Wolbachia Cell-Based Screen
# Format: functional
# Parameters: scale not given: in the data most compounds retested in dose-response had high values
# Settings: 5 µM
row,SMILES,Percent Effect
1,Cc1cc(-c2cnc(NC3CCCC3)nc2-c2ccc(C)o2)on1,122.4%
2,CC(C)c1cc(C(=O)N2CCOCC2CC(=O)c2ccco2)nn1C (stereo unspecified),128.9%
3,Cc1cncc(NCC(O)c2ccco2)n1 (stereo unspecified),11.88%
4,CC(C)Nc1nc(N2CCCC2)nc2c1CN(C)CC2,109%
5,COc1ncccc1CN1C[C@H]2C[C@@H](C(=O)NCC3CC3)N(C)[C@H]2C1.O=C(O)C(F)(F)F.O=C(O)C(F)(F)F.O=C(O)C(F)(F)F,107.4%
6,CCOC[C@H]1CC[C@H]2[C@H](CCN2S(=O)(=O)Cc2ccccc2)O1,-6.562%
7,Cc1cccc(CN2C(=O)CCC23CCN(C(=O)c2ccco2)CC3)n1.O=C(O)C(F)(F)F,108.9%
8,c1cncc(C2=NOC3(CCN(Cc4c[nH]c5ccccc45)CC3)C2)c1,119%
9,CC1CCN(CC(=O)NC(C#N)c2cnn(-c3ccccc3)c2)CC1 (stereo unspecified),-3.926%
10,Cc1ccc(-n2nnc(C(=O)Nc3cc(C)nn3C)c2C2CC2)cc1,-15.14%
11,COc1ncccc1C(=O)N(C)Cc1nc(-c2ccccn2)no1,0.08907%
12,Cc1cncc(C(=O)N2CCC3(CCCN(c4nncs4)C3)C2)c1.O=C(O)C(F)(F)F (stereo unspecified),-14.05%
13,CN(C)S(=O)(=O)Nc1ccc(Oc2ccc3c(c2)OCO3)cc1,102.4%
14,O=C(NCc1cccs1)NCC(O)(c1cccs1)C1CC1 (stereo unspecified),4.96%
15,COc1ccc(-c2cc(C(=O)Nc3nc[nH]n3)[nH]n2)cc1,117.7%
16,Cc1nc2c(c(=O)[nH]1)CCN(C(=O)c1cccc3nccnc13)C2,104.9%
17,COCCc1noc(CN(C)c2cc(C)ncn2)n1,-9.011%
18,CN1CCN(c2ccc(NCc3ccc([S+](C)[O-])cc3)cn2)CC1 (stereo unspecified),-11.28%
19,CCCC(=O)N1Cc2ccccc2CC2(CCN(C)C2)C1 (stereo unspecified),117.7%
20,O=C(NCC1CCCN1CCc1ccccc1)NCC1(O)CCC1 (stereo unspecified),3.682%
21,CN(C)C(=O)N1C[C@@H]2CC[C@H](C1)N(Cc1ccc3nsnc3c1)C2,-1.823%
22,O=C(O)c1ccccc1-c1ccc(CN2CCC(CO)C2)cc1 (stereo unspecified),100.7%

row,SMILES,Percent Effect
1,O=C(O)C(F)(F)F.O=C(c1cccnc1)N1CCC2(CCN(C(=O)N3CCCC3)CC2)C1,121.5%
2,O=C(c1ccc(-n2cccn2)cc1Cl)N1CCCC(O)(CO)C1 (stereo unspecified),-12.88%
3,Cc1nc[nH]c1-c1nccn1CCN1CCCC1=O,101.5%
4,COc1cc(C(=O)N2CC3(CCNCC3)c3cc(Cl)ccc32)ccn1.O=C(O)C(F)(F)F.O=C(O)C(F)(F)F,123.4%
5,CC(C)n1c(C(=O)N2CCCC2)nc2c1CCN(c1ncccn1)C2,-6.562%
6,Cc1cn(CC(=O)N(C)Cc2cccc3ncccc23)c(=O)[nH]c1=O,-19.07%
7,O=C(O)C(F)(F)F.O=C(O)C(F)(F)F.O=C(O)[C@]12CCCN(Cc3ccncc3)C[C@H]1CN(c1ncccn1)C2,1.194%
8,NC(=O)CC1CCN(C(=O)NCC2(c3ccccc3F)CC2)CC1,3.443%
9,CCCc1n[nH]c(C2CN(C(=O)c3ccco3)CCO2)n1 (stereo unspecified),-0.9471%
10,Cc1cc(NC(=O)CN2CCN(c3nccs3)C(C)C2)n(C)n1 (stereo unspecified),-9.576%
11,COCCOc1ccccc1NC(C)C(=O)NC(=O)NC(C)(C)C (stereo unspecified),2.141%
12,CCn1[nH]c(C)c2c(C(F)(F)C(F)(F)F)cc(=O)nc1-2,-26.97%
13,CCC1=N[C@@]2(CC[C@@H]3CN(C(=O)NCc4ccccc4)C[C@@H]32)C(=O)N1,-15.34%
14,CC(C)c1nnc2sc(CC3CCS(=O)(=O)C3)nn12 (stereo unspecified),8.57%
15,COc1c(F)cc(NC(=O)N2CCC(CSC)C2)cc1F (stereo unspecified),-4.081%
16,Cc1cnn(CC2CCCCN2CC(=O)Nc2nncs2)c1 (stereo unspecified),-7.053%
17,COCC1c2c(cnn2CC2CC2)CCN1Cc1nccs1.O=C(O)C(F)(F)F.O=C(O)C(F)(F)F (stereo unspecified),-17.24%
18,O=C(O)c1cn(CC2CCCN(c3ccc4ccccc4n3)C2)nn1 (stereo unspecified),-23.62%
19,CCNc1ncc(CN(CCN(C)C)Cc2ccc(C)s2)cn1,9.658%
20,CNC(=O)[C@H]1CC[C@@H]2[C@@H](CCN2CCOCc2ccccc2)O1.O=C(O)C(F)(F)F,2.484%
21,Cc1cc(C)nc(NC2CCCN(CCCc3ccccc3)C2)n1 (stereo unspecified),120.4%
22,CN(C)Cc1nn(C)c2c1CN(C(=O)c1ccc[nH]1)C2.O=C(O)C(F)(F)F,-9.086%

row,SMILES,Percent Effect
1,COc1cccc([C@H]2CN(C(=O)c3nnc4n3CCCC4)C[C@@H]2N)c1,-27.9%
2,FC(F)(F)c1ccnc(N2CCCN(Cc3ccccn3)CC2)n1,100.8%
3,COCCN(Cc1c(C)nn(C)c1C)C(=O)C1COc2ccccc2C1 (stereo unspecified),-13.07%
4,COc1cccc(OC2CN(C(=O)c3cc(CC(C)C)nn3C)C2)c1,-45.28%
5,Cc1nc(O)c2nnn(C[C@H]3CCCN3C(=O)C3CCCC3)c2n1,86.1%
6,CC(NC(=O)NCCNc1ncccn1)c1cccs1 (stereo unspecified),10.74%
7,CSCC(=O)N1CCCN(c2ccncc2C)CC1,-12.26%
8,Cc1cc(C(=O)N2CCCCC2C)ccc1NCC(=O)N1CCOCC1 (stereo unspecified),-5.879%
9,CN(C)c1nccc(C2CCN(c3ncccn3)CC2)n1,131.2%
10,COCc1ncn2c1CN(C(=O)Nc1cccc(OC)c1)CC2,106.3%
11,O=S(=O)(c1ccc(F)cc1)n1cc(Cl)cn1,120.8%
12,Cc1ccc(CS(=O)(=O)CC(=O)NCCCOC(C)C)cc1,104.7%
13,CC(=O)Nc1ccc(CNC2CC(=O)N(Cc3cccc(F)c3)C2)cc1 (stereo unspecified),-1.661%
14,CC(C)C(NC(=O)Nc1ccccn1)c1cccs1 (stereo unspecified),56.05%
15,Cc1csc(N2CCCN(C(=O)C3(C#N)CCCCC3)CC2)n1,-2.808%
16,O=C(CO)N1CCOC2(CCCN(c3ncc(F)cn3)C2)C1.O=C(O)C(F)(F)F (stereo unspecified),5.697%
17,O=C1NC[C@@]2(C(=O)O)CN(Cc3cccc(C(F)(F)F)c3)C[C@@H]12,-16.76%
18,Cn1c(=O)c2c(n3ncnc13)NC(=O)CC2c1cccc(F)c1 (stereo unspecified),120.7%
19,CS(=O)(=O)N1CCC(C(=O)N2CCC(Cn3cccn3)CC2)CC1,-10.97%
20,O=C(O)C(F)(F)F.O=C(c1cocn1)N1C[C@@H]2CN(Cc3ccco3)CCO[C@@H]2C1,-2.402%
21,CC(c1ccccc1)N(C)C(=O)CN1CCCc2cc(F)cc(F)c21 (stereo unspecified),-34.4%
22,CC(NCc1ccc(C(N)=O)cc1)c1ccc(Cl)c(Cl)c1.Cl (stereo unspecified),-6.625%

row,SMILES,Percent Effect
1,CN1CCCN(c2nc(C3CCCC3)nc3c2cnn3C)CC1,2.389%
2,Nc1nccnc1C(=O)N(Cc1ccccc1O)CC1CCCO1 (stereo unspecified),-11.08%
3,Cc1ccsc1CNc1cc(N2CCCC2CO)ncn1 (stereo unspecified),12.33%
4,CCc1ncc(CNCc2cccnc2N(C)C)cn1,101.7%
5,COc1cc(C)ccc1OCCN1CC[C@@]2(O)CCNC[C@H]2C1,28.12%
6,O=c1n(CC2CCCO2)nc(CC2CCNCC2)n1-c1ccccc1 (stereo unspecified),-2.06%
7,CN(C)c1ccc(CNC(=O)Nc2ccc(S(=O)(=O)C(F)F)cc2)cc1,-8.512%
8,Cn1cc(CN2C[C@@H]3COC[C@]3(COc3ccc(C#N)cn3)C2)cn1,-1.317%
9,CCOC(=O)NC(C(=O)NCc1ccc(N2CCCCC2)nc1)C(C)C (stereo unspecified),2.776%
10,CCN(C)C(=O)c1ccc(N(C)Cc2cc(-c3ccncc3)no2)nc1,-25.61%
11,CCc1ncc(CN2CCc3nc4sc(C)cc4c(=O)n3CC2)cn1,98.79%
12,CC1(C)CN(CC(F)(F)F)CCN1CC(=O)NC1CCCC1,1.341%
13,CC(NC(=O)c1ccoc1)C(=O)N(C)Cc1ccsc1 (stereo unspecified),8.82%
14,Cc1nn(C)c(N(C)C)c1CNCC(O)COc1ccccc1.Cl (stereo unspecified),-3.331%
15,Cc1cnc(N2C[C@H]3C[C@H](C(=O)N4CCN(C)CC4)N(C)[C@H]3C2)nc1.O=C(O)C(F)(F)F.O=C(O)C(F)(F)F.O=C(O)C(F)(F)F,1.417%
16,Cc1[nH]ccc1C(=O)N[C@H]1CN(CCO)C[C@@H]1C1CC1,-10.03%
17,CC(=O)Nc1nc2c(s1)C(C)(C)Nc1ccccc1S2,66.2%
18,CNC(=O)[C@H]1C[C@@H]2CN(S(=O)(=O)c3ccc(F)cc3)C[C@@H]2N1C.O=C(O)C(F)(F)F,-8.738%
19,O=C(NCC1CC1)C1CN(C(=O)c2cccs2)CC12CCOCC2 (stereo unspecified),-5.71%
20,Cc1cccc(NC(=O)NCCCn2nc3ccccn3c2=O)c1C,-5.568%
21,O=C(C1CC1)N1CC[C@H]2C(=O)N(c3ccsc3)CCO[C@H]2C1,9.146%
22,Cc1cc(N2CCC(n3cc(CCCO)nn3)CC2)ccn1,1.957%

row,SMILES,Percent Effect
1,Cc1nn(C)c(C)c1C(C)NC(=O)c1cc(CN2CCC(O)CC2)on1 (stereo unspecified),-4.084%
2,CCc1n[nH]c(C2CN(C(=O)c3cnc(C)cn3)CCO2)n1 (stereo unspecified),99.84%
3,c1ccc(CCCN2CCOC(Cn3cccn3)C2)cc1 (stereo unspecified),128.6%
4,Clc1ccccc1-c1cc(CNc2ncnc3c2CCNCC3)no1,100.4%
5,CCc1nc(C2CCCN(C(=O)C3=NN(C(C)C)C(=O)CC3)C2)no1 (stereo unspecified),7.741%
6,O=C(NCCn1ccnc1-c1cc2n(n1)CCNC2)c1ccncc1,-6.247%
7,Cc1cnccc1NCCNC(=O)C1CCCN(Cc2ccco2)C1 (stereo unspecified),5.628%
8,COCCCC1(CO)CCCN(CCc2ccccc2)C1 (stereo unspecified),-12.43%
9,CCC1CN(C(=O)c2ccc(O)c(C)c2)CCN1C(C)C (stereo unspecified),-1.675%
10,COc1ccc(-n2nc(C)c(C(C)=O)c2C)cc1CO,-7.291%
11,CNC(=O)COc1cccc(CNCc2c(C)noc2C)c1,-88.14%
12,Cc1ccc(C(=O)N2CCC(=O)N(CC3CC3)C(C(C)C)C2)c(=O)[nH]1 (stereo unspecified),0.658%
13,O=C(NCCCn1ccnc1)NCC(c1ccco1)N1CCCCC1 (stereo unspecified),152.2%
14,OC1CCCN(Cc2cn(CC3CCN(C4CCSCC4)CC3)nn2)C1 (stereo unspecified),-15.38%
15,CCC1=N[C@@]2(CC[C@@H]3CN(Cc4ccc(F)cc4)C[C@@H]32)C(=O)N1C.O=C(O)C(F)(F)F,103.7%
16,CCN(C)c1ccc(CNS(=O)(=O)CC2CCCO2)cc1F (stereo unspecified),-7.103%
17,CNc1nc(C2CCCCN2C(=O)C(C)(C)OC)nc2c1CN(C)CC2 (stereo unspecified),100.3%
18,CS(=O)(=O)NC[C@]12COC[C@H]1CN(CCc1ccccc1)C2.O=C(O)C(F)(F)F,1.225%
